In PubChem BioAssay (NCI) one finds growth data, which are given here for eight molecules.

Compounds without any hit were thinned out: in the full panel of roughly 83,000, 20% have a hit.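 Note: values are percent growth. 100 is the growth of untreated cells, values between 100 and 0 indicate rising inhibition; between -100 and 0 indicates cell death.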 Unmarked numbers belong to inactive results. Activity calls are given as the source filed them. How the source made its calls: active means growth percent below 10; inactive means the rest.

Some test systems named below: NCI-H226 lung; NCI-H322M lung; HOP-62 NSCLC; NCI-H460 lung; HOP-92 NSCLC; NCI-H522 lung; A549/ATCC NSCLC; 786-0 renal; COLO 205 colon; DU-145 prostate; K-562 leukemia; MALME-3M melanoma; MDA-MB-231 breast; RXF 393 renal; SF-268 CNS; SF-295 CNS; SF-539 CNS; UACC-257 melanoma; M14 melanoma.
What all share (test): NCI-60 one-dose screen, 48 h (100 = growth as untreated, 0 = no growth, -100 = all killed)
Common to all, as to conditions: 10 µM unless noted

Take `COc1ccc2[nH]cc(-c3cc(N)n4nc(-c5cn(C)c6ccccc56)cc4n3)c2c1`: the growth in the assay with NCI-H226 lung was -19.3% (active); in the assay on NCI-H322M lung, -97.2% (active); in the assay on HOP-62 NSCLC, -66.4% (active); in the assay on NCI-H460 lung it was -1.01% (active); in the assay on HOP-92 NSCLC, -71% (active); in the assay with NCI-H522 lung, -75.9% (active). The growth in the assay with A549/ATCC NSCLC was -75.6% (active); in the assay on 786-0 renal, -87.6% (active); in the assay with COLO 205 colon, -84.7% (active); in the assay on DU-145 prostate it was -64.7% (active); with K-562 leukemia it was 4.69% (active); in the assay with MALME-3M melanoma it was -75.5% (active). For the same molecule, the growth in the assay on MDA-MB-231 breast is -44.8% (active); in the assay with RXF 393 renal, -83.9% (active); in the assay with SF-268 CNS, -11.7% (active); with SF-295 CNS it was -81% (active); with SF-539 CNS it was -82% (active); with UACC-257 melanoma it was -86.2% (active). Further, the growth with M14 melanoma is -91.1% (active).
Consider `CC1(C)CC[C@]2(C(=O)O)CC[C@]3(C)C(=CCC4[C@@]5(C)C[C@@H](O)[C@@H]6OC(c7ccccc7Br)OC[C@@]6(C)C5CC[C@]43C)C2C1` (some centres not stated), for which the growth in the assay on NCI-H226 lung was 26.7%; in the assay on NCI-H322M lung, 21.2%; in the assay with HOP-62 NSCLC, 30.3%; in the assay on NCI-H460 lung, 4.53% (active); in the assay with HOP-92 NSCLC it was -1.51% (active); with NCI-H522 lung, 12.1%. Further, the growth in the assay with A549/ATCC NSCLC was 16.6%; with 786-0 renal, 24.9%; with COLO 205 colon it was -36.9% (active); with DU-145 prostate, 20%; with K-562 leukemia, 11.6%; with MALME-3M melanoma, 44%. For the same molecule, the growth was 32.4% with MDA-MB-231 breast; 22.7% in the assay on RXF 393 renal; 24.2% in the assay on SF-268 CNS; 10.6% with SF-295 CNS; 26.8% in the assay on SF-539 CNS; 18.2% in the assay on UACC-257 melanoma. In the assay with M14 melanoma, the growth was 31.8%.
As for `C#CCOc1ccc(/C=N/Nc2nc(-c3cc4cc(OC)ccc4oc3=O)cs2)cc1OC`, the growth in the assay on NCI-H226 lung is 14.2%; in the assay on NCI-H322M lung it was 72.2%; in the assay with HOP-62 NSCLC it was 71.9%; in the assay on NCI-H460 lung it was 8.62% (active); in the assay with HOP-92 NSCLC, -0.0146% (active); in the assay on NCI-H522 lung, 42%. The growth in the assay with A549/ATCC NSCLC was 10%; in the assay with 786-0 renal, 74.2%; in the assay with COLO 205 colon, 63.6%; in the assay with DU-145 prostate it was 31.5%; in the assay on K-562 leukemia, 34.7%; with MALME-3M melanoma, 2.64% (active). Further, the growth in the assay with MDA-MB-231 breast is 44%; with RXF 393 renal, -88.8% (active); in the assay with SF-268 CNS it was 57.2%; with SF-295 CNS, 41.2%; in the assay on SF-539 CNS, 28.2%; in the assay on UACC-257 melanoma, 54.7%. Moreover, the growth in the assay on M14 melanoma was 42.2%.
For the molecule `COc1ccc(NC(=O)Nc2ccc(OCc3ccc(F)cc3)cc2)cc1`, the growth in the assay on NCI-H226 lung was 12.4%; in the assay with NCI-H322M lung it was 65.8%; with HOP-62 NSCLC, 44.5%; with NCI-H460 lung, 46%; with HOP-92 NSCLC it was 21.3%; in the assay with NCI-H522 lung, 65.1%. Besides, the growth in the assay with A549/ATCC NSCLC was 58.9%; in the assay with 786-0 renal, 29.3%; in the assay with COLO 205 colon it was 97.7%; in the assay with DU-145 prostate, 88.5%; with K-562 leukemia, 82.6%; in the assay on MALME-3M melanoma it was 62.3%. The growth in the assay with MDA-MB-231 breast was 53.5%; in the assay with RXF 393 renal, 35%; in the assay on SF-268 CNS, 61.3%; in the assay with SF-295 CNS, 102%; in the assay with SF-539 CNS it was 0.894% (active); in the assay with UACC-257 melanoma, 85.9%. For the same molecule, in the assay on M14 melanoma, the growth was 77%.
Consider `COc1cc2c(c(OC)c1OC)C(=O)CC(c1cccc(NC(=O)c3cc(NC(=O)[C@H](C)N)ccc3Cl)c1)O2` (some centres not stated), for which the growth in the assay on NCI-H226 lung is 48.9%; in the assay with NCI-H322M lung it was 81.2%; with HOP-62 NSCLC, 79.1%; in the assay on NCI-H460 lung it was 51.4%; with HOP-92 NSCLC, 17.9%; in the assay with NCI-H522 lung it was 1.34% (active). In addition, the growth in the assay on A549/ATCC NSCLC was 56%; in the assay on 786-0 renal it was 45%; in the assay with COLO 205 colon it was 74.5%; in the assay with DU-145 prostate it was 36%; in the assay on K-562 leukemia, 9.72% (active); in the assay on MALME-3M melanoma, 45.5%. The growth in the assay with MDA-MB-231 breast was 52.5%; in the assay on RXF 393 renal, 32.1%; with SF-268 CNS it was 50.5%; in the assay with SF-295 CNS, 110%; in the assay on SF-539 CNS, 44.3%; in the assay on UACC-257 melanoma, 62.9%. Besides, in the assay on M14 melanoma, the growth was 44.3%.
As for `Nc1nc(-c2ccccc2)c(N=Nc2ccc([N+](=O)[O-])cc2Cl)s1`, the growth with NCI-H226 lung was 77.5%; in the assay with NCI-H322M lung it was 101%; in the assay on HOP-62 NSCLC, 101%; in the assay with NCI-H460 lung, 74.1%; with HOP-92 NSCLC it was 41.1%; in the assay on NCI-H522 lung it was 48.8%. Besides, the growth in the assay on A549/ATCC NSCLC is 89.8%; in the assay with 786-0 renal, 94.9%; in the assay on COLO 205 colon, 97.6%; with DU-145 prostate, 95.4%; with K-562 leukemia, 67.3%; in the assay with MALME-3M melanoma, 108%. Besides, the growth in the assay on MDA-MB-231 breast is 87.8%; in the assay with RXF 393 renal, 109%; in the assay with SF-268 CNS, 90.2%; with SF-295 CNS, 92.1%; in the assay on SF-539 CNS it was 96.5%; with UACC-257 melanoma it was 61.6%. In addition, the growth in the assay on M14 melanoma is 92.9%.
For `C#C[C@]1(O)CC[C@H]2[C@@H]3CC=C4c5sc(-c6ccc(O)c(O)c6)nc5CC[C@]4(C)[C@H]3CC[C@@]21C`, the growth was -65.4% (active) with NCI-H226 lung; -79.6% (active) with NCI-H322M lung; -83.1% (active) with HOP-62 NSCLC; -77.6% (active) in the assay on NCI-H460 lung; -53.8% (active) in the assay on HOP-92 NSCLC; -77.1% (active) in the assay on NCI-H522 lung. In addition, the growth with A549/ATCC NSCLC is -78.6% (active); in the assay on 786-0 renal it was -88.3% (active); with COLO 205 colon it was -80.2% (active); with DU-145 prostate, -49.4% (active); in the assay on K-562 leukemia, -51.3% (active); with MALME-3M melanoma, -84% (active). In addition, the growth in the assay on MDA-MB-231 breast is -77.8% (active); in the assay with RXF 393 renal it was -90.2% (active); with SF-268 CNS, -76.7% (active); in the assay on SF-295 CNS, -94.2% (active); in the assay with SF-539 CNS, -93.2% (active); in the assay on UACC-257 melanoma it was -81.7% (active). In addition, the growth in the assay with M14 melanoma is -87.7% (active).
On to `Cn1cc(-c2cc3nc(-c4c[nH]c5ccc(Cl)cc45)cc(N)n3n2)c2ccccc21`, for which the growth with NCI-H226 lung was -33.8% (active); with NCI-H322M lung, -82% (active); in the assay with HOP-62 NSCLC it was -72.3% (active); in the assay with NCI-H460 lung, -5.5% (active); in the assay on HOP-92 NSCLC it was -76.5% (active); in the assay on NCI-H522 lung, -76.5% (active). Further, the growth in the assay on A549/ATCC NSCLC is -75% (active); in the assay on 786-0 renal, -89% (active); in the assay on COLO 205 colon it was -87.4% (active); in the assay on DU-145 prostate, -85.9% (active); in the assay with K-562 leukemia it was 1.64% (active); with MALME-3M melanoma, -74.4% (active). The growth with MDA-MB-231 breast is -56.2% (active); with RXF 393 renal, -80.1% (active); in the assay on SF-268 CNS, -44.9% (active); with SF-295 CNS, -82.9% (active); in the assay on SF-539 CNS, -87.9% (active); with UACC-257 melanoma, -84.8% (active). Moreover, in the assay with M14 melanoma, the growth was -89.6% (active).
